# Assay results published in publication PMC7862700, “An all-to-all approach to the identification of sequence-specific readers for epigenetic DNA modifications on cytosine”.
# Tests used:
# Assay in all cases: DAPPL (digital affinity profiling via proximity ligation, sequencing); 10 mM Tris-HCl pH 7.5, 50 mM NaCl, 1 mM DTT, 4% glycerol, room temperature, 30 min; GST-TFs on glutathione beads, 16-mer random dsDNA library, 0.1% formaldehyde crosslink after washing; high values mean tight binding
# [1] = biological target: T1, FLI1 (Homo sapiens, UniProt Q01543 1-452); conditions: protein: recombinant; tags: N-terminal GST; dsDNA, one strand shown
# T1 sequence: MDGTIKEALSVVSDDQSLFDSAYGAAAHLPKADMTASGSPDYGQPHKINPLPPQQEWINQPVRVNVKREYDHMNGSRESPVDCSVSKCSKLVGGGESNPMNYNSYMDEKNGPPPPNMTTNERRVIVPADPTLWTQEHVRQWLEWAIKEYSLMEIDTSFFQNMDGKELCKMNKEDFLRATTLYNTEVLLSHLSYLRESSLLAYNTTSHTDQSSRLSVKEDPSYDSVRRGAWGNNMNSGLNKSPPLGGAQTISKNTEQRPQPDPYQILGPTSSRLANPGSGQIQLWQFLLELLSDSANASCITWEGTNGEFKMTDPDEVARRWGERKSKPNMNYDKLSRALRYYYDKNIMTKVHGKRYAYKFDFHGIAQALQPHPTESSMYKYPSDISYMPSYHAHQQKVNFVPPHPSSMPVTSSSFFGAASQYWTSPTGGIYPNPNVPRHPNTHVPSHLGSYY
# In short: (§1)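 Pools were built from human transcription factors expressed in yeast as GST fusions, captured on glutathione beads and DNA-barcoded, along with a tag-only sample. Incubation with 200 nmole of a 16-mer random double-stranded DNA library lasted 30 min at room temperature in Tris/NaCl/DTT/glycerol buffer, and was followed by washing, 0.1% formaldehyde crosslinking, proximity ligation, PCR amplification and Illumina NextSeq500 sequencing. Binding signal is the quotient of each hexamer's read frequency for a factor and its frequency for the tag-only sample.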
# [2] = biological target: T2, ELK1 (Homo sapiens, UniProt P19419 1-428); conditions: protein: recombinant; tags: N-terminal GST; dsDNA, one strand shown
# T2 sequence: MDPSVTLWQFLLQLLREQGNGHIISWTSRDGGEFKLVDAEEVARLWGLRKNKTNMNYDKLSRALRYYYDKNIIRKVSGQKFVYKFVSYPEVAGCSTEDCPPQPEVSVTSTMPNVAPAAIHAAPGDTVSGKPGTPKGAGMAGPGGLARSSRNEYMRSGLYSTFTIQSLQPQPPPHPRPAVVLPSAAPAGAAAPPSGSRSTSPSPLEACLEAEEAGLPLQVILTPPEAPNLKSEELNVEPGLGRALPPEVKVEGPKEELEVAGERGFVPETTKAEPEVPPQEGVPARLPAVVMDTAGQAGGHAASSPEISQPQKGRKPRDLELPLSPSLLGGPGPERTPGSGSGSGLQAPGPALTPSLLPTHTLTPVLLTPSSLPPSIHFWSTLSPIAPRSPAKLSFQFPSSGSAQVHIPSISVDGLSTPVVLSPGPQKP
# In short: as §1
# [3] = biological target: T3, GABPA (Homo sapiens, UniProt Q06546 1-454); conditions: protein: recombinant; tags: N-terminal GST; dsDNA, one strand shown
# T3 sequence: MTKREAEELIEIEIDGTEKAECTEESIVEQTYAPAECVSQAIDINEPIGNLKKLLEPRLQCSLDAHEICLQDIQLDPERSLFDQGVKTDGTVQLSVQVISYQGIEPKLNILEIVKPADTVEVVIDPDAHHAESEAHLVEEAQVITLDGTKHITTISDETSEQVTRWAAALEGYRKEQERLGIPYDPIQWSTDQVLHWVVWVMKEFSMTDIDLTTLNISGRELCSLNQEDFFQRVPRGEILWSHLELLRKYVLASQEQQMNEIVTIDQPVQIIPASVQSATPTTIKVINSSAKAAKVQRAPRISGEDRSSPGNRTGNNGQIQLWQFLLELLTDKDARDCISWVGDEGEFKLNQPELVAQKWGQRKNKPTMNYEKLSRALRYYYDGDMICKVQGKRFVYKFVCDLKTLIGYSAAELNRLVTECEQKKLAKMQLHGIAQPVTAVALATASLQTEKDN
# In short: as §1
# [4] = biological target: T4, ERG (Homo sapiens, UniProt P11308 1-479); conditions: protein: recombinant; tags: N-terminal GST; dsDNA, one strand shown
# T4 sequence: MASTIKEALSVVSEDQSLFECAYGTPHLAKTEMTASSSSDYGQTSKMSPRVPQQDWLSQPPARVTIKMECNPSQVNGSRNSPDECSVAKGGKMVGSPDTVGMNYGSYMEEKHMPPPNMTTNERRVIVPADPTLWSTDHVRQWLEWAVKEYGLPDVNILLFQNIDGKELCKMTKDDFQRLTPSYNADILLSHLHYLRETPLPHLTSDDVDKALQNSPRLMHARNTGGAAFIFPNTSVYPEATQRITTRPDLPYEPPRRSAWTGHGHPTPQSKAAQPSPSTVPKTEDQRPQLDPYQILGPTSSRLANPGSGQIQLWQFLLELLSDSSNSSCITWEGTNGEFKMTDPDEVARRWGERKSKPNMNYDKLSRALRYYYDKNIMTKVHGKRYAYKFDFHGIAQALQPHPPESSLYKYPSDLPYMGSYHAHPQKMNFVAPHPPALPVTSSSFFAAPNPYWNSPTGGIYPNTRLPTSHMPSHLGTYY
# In short: as §1
# [5] = biological target: T5, EHF (Homo sapiens, UniProt Q9NZC4 1-300); conditions: protein: recombinant; tags: N-terminal GST; dsDNA, one strand shown
# T5 sequence: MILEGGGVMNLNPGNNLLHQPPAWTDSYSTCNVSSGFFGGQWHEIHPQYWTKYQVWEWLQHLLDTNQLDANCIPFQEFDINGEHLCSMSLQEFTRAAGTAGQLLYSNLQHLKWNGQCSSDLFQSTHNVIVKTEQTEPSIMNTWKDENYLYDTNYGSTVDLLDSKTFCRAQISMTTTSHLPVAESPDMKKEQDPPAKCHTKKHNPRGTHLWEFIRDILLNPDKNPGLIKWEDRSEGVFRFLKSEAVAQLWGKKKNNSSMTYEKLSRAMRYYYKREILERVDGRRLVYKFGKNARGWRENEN
# In short: as §1
# [6] = biological target: SPI1 (Homo sapiens, UniProt P17947 1-270); conditions: protein: recombinant; tags: N-terminal GST; dsDNA, one strand shown
# In short: as §1
# [7] = biological target: SPIB (Homo sapiens, UniProt Q01892 1-262); conditions: protein: recombinant; tags: N-terminal GST; dsDNA, one strand shown
# In short: as §1
# [8] = biological target: T6, ELK3 (Homo sapiens, UniProt P41970 1-407); conditions: protein: recombinant; tags: N-terminal GST; dsDNA, one strand shown
# T6 sequence: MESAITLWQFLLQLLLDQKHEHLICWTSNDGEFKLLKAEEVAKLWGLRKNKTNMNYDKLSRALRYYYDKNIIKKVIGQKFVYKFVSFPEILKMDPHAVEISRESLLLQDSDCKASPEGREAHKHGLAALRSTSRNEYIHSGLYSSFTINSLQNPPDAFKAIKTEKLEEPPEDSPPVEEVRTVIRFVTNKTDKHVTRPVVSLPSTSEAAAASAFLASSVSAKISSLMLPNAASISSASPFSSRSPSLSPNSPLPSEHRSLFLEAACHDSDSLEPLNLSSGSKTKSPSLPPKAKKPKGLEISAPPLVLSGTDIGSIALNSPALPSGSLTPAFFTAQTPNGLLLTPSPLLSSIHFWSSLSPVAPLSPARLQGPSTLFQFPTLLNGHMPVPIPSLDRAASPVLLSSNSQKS
# In short: as §1
# [9] = biological target: ETV5 (Homo sapiens, UniProt P41161 1-510); conditions: protein: recombinant; tags: N-terminal GST; dsDNA, one strand shown
# In short: as §1
# [10] = biological target: HSF1 (Homo sapiens, UniProt Q00613 1-529); conditions: protein: recombinant; tags: N-terminal GST; chain copies: 3; dsDNA, one strand shown
# In short: as §1
# [11] = biological target: T7, SPIC (Homo sapiens, UniProt Q8N5J4 1-248); conditions: protein: recombinant; tags: N-terminal GST; dsDNA, one strand shown
# T7 sequence: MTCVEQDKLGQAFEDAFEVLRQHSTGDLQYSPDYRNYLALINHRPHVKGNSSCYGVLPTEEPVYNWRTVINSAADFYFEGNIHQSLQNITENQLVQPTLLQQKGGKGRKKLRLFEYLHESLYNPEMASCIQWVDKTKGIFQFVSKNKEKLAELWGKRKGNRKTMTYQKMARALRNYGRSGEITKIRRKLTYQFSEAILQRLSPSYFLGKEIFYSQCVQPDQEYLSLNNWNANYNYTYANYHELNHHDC
# In short: as §1
# [12] = biological target: ELF4 (Homo sapiens, UniProt Q99607 1-663); conditions: protein: recombinant; tags: N-terminal GST; dsDNA, one strand shown
# In short: as §1
# [13] = biological target: T8, ELK4 (Homo sapiens, UniProt P28324-2 1-405); conditions: protein: recombinant; tags: N-terminal GST; dsDNA, one strand shown
# T8 sequence: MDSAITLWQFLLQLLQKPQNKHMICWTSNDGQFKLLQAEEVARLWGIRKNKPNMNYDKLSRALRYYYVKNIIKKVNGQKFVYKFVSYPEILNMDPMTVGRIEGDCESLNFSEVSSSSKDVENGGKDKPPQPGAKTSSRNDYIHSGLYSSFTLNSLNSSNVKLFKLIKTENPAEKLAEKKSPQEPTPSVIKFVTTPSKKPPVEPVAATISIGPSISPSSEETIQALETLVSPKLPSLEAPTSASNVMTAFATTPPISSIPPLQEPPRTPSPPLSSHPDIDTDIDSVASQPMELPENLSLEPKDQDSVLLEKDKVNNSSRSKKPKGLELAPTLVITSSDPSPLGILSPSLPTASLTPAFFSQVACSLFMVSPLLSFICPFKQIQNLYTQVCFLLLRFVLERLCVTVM
# In short: as §1
# [14] = biological target: T9, ETV2 (Homo sapiens, UniProt O00321 1-342); conditions: protein: recombinant; tags: N-terminal GST; dsDNA, one strand shown
# T9 sequence: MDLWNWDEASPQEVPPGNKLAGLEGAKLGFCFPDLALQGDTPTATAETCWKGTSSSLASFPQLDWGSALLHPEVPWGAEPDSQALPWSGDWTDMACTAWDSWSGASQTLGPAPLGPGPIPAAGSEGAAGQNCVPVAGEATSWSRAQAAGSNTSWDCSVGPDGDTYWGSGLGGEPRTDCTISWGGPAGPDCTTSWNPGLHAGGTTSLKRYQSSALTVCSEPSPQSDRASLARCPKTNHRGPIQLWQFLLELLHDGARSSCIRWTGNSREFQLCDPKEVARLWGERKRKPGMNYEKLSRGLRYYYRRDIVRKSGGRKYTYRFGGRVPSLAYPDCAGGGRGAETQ
# In short: as §1
# [15] = biological target: T10, ELF3 (Homo sapiens, UniProt P78545 1-371); conditions: protein: recombinant; tags: N-terminal GST; dsDNA, one strand shown
# T10 sequence: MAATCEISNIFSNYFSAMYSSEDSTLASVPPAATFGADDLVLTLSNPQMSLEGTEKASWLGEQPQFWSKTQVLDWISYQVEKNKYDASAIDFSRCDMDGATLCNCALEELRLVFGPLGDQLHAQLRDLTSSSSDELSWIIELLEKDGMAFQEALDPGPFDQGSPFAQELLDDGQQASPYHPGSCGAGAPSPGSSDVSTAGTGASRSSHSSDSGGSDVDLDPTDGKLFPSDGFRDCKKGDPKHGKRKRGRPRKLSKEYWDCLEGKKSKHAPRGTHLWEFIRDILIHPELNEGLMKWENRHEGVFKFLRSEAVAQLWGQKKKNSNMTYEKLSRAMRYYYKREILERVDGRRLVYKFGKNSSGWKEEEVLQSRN
# In short: as §1
# [16] = biological target: CRX (Homo sapiens, UniProt O43186 1-299); conditions: protein: recombinant; tags: N-terminal GST; dsDNA, one strand shown
# In short: as §1
# [17] = biological target: ETV1 (Homo sapiens, UniProt P50549 1-477); conditions: protein: recombinant; tags: N-terminal GST; dsDNA, one strand shown
# In short: as §1
# [18] = biological target: ELF1 (Homo sapiens, UniProt P32519 1-619); conditions: protein: recombinant; tags: N-terminal GST; dsDNA, one strand shown
# In short: as §1
# Chain of SPIB (Q01892 whole entry): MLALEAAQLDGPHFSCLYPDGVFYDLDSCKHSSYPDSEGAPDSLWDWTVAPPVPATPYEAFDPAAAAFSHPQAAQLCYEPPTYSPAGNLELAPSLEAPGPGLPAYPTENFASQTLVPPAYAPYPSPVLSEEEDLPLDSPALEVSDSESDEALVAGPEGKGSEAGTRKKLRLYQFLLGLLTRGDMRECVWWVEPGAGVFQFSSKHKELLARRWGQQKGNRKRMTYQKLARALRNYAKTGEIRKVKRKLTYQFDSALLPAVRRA
# Chain of HSF1 (Q00613 whole entry): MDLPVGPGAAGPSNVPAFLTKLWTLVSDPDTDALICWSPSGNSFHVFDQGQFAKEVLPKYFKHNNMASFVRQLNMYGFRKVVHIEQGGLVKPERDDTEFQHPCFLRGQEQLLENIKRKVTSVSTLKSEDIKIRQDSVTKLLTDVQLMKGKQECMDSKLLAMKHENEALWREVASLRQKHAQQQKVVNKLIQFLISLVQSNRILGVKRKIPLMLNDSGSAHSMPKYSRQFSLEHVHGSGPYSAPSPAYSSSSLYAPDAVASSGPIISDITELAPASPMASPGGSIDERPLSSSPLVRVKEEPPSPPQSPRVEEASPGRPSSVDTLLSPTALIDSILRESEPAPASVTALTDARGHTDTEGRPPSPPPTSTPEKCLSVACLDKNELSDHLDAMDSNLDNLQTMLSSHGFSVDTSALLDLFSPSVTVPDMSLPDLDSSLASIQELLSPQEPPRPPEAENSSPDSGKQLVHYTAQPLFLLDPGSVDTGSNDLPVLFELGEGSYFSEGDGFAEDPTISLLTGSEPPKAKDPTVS
# Chain of ELF4 (Q99607 whole entry): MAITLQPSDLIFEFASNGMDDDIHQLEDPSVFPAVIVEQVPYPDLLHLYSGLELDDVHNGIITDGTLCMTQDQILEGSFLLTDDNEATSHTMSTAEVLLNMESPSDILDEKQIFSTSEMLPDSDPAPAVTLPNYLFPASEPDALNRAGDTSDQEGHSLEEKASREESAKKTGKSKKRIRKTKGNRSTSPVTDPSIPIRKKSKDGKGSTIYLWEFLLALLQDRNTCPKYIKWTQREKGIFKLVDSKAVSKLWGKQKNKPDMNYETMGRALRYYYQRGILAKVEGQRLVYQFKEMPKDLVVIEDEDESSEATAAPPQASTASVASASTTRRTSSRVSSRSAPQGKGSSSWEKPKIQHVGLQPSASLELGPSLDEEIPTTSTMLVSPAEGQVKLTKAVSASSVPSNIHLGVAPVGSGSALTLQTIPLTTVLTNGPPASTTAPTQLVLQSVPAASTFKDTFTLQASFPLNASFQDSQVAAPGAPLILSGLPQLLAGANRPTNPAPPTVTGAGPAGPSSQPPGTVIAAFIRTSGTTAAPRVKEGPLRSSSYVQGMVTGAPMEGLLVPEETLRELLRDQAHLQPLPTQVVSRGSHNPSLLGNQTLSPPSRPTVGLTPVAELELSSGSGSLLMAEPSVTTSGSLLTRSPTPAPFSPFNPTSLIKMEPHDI
# Chain of ETV5 (P41161 whole entry): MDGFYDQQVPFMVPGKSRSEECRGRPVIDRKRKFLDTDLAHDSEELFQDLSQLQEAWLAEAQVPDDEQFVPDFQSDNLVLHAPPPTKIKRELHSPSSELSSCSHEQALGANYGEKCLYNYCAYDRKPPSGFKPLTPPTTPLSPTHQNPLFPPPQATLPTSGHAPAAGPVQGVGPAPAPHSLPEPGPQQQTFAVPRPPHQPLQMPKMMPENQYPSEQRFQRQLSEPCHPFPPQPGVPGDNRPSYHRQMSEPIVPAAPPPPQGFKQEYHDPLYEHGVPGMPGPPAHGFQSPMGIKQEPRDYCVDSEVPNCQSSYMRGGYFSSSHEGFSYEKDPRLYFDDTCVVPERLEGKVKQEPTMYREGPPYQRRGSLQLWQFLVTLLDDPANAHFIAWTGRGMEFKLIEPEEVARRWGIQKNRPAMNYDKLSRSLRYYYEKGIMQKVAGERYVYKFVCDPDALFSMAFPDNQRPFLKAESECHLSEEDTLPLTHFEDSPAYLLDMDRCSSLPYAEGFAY
# Chain of CRX (O43186 whole entry): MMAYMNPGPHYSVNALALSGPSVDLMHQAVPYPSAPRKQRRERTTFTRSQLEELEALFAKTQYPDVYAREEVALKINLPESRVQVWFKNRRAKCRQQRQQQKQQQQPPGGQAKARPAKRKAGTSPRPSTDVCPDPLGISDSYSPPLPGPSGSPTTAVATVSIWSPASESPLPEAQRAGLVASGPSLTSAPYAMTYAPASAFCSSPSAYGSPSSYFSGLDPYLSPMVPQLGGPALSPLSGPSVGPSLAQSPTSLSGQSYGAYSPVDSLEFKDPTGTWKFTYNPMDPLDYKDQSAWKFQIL
# Chain of ETV1 (P50549 whole entry): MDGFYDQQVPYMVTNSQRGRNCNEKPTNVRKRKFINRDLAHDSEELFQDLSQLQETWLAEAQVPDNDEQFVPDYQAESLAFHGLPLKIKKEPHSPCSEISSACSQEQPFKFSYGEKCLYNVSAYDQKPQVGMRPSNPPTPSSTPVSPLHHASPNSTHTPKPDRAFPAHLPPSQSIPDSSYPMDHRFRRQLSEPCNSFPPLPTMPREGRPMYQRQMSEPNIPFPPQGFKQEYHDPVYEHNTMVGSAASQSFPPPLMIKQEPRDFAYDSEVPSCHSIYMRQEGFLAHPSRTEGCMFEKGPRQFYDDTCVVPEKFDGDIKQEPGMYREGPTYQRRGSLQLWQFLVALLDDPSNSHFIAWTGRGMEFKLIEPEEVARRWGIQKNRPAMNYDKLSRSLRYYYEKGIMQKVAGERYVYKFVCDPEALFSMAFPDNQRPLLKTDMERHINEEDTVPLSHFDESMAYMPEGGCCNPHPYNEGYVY
# Chain of ELF1 (P32519 whole entry): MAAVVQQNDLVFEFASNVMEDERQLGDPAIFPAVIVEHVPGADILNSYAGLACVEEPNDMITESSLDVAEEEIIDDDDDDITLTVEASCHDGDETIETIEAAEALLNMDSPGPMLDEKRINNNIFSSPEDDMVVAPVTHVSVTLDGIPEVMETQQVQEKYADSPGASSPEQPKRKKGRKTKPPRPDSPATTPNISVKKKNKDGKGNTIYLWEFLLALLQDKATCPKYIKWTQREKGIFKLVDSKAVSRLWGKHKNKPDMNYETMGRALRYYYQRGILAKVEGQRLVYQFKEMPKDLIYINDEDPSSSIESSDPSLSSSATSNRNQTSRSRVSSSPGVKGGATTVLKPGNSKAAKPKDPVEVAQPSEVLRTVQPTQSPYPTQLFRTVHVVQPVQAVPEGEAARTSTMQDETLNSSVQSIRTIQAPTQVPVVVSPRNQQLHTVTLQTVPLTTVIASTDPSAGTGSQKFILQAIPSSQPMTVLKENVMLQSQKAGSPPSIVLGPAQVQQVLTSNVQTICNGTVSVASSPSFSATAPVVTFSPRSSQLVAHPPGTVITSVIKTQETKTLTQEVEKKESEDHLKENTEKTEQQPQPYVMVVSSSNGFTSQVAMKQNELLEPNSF
Sequence,binding signal [1],binding signal [2],binding signal [3],binding signal [4],binding signal [5],binding signal [6],binding signal [7],binding signal [8],binding signal [9],binding signal [10],binding signal [11],binding signal [12],binding signal [13],binding signal [14],binding signal [15],binding signal [16],binding signal [17],binding signal [18]
AGGTTT,"1.02 fold enrichment (6-mer frequency, TF over GST control)","1.04 fold enrichment (6-mer frequency, TF over GST control)","1.08 fold enrichment (6-mer frequency, TF over GST control)","1.06 fold enrichment (6-mer frequency, TF over GST control)","1.07 fold enrichment (6-mer frequency, TF over GST control)","1.06 fold enrichment (6-mer frequency, TF over GST control)","1.04 fold enrichment (6-mer frequency, TF over GST control)","1.13 fold enrichment (6-mer frequency, TF over GST control)","1.05 fold enrichment (6-mer frequency, TF over GST control)","1.04 fold enrichment (6-mer frequency, TF over GST control)","1.03 fold enrichment (6-mer frequency, TF over GST control)","1.07 fold enrichment (6-mer frequency, TF over GST control)","1.06 fold enrichment (6-mer frequency, TF over GST control)","1.05 fold enrichment (6-mer frequency, TF over GST control)","1.07 fold enrichment (6-mer frequency, TF over GST control)","1.19 fold enrichment (6-mer frequency, TF over GST control)","1.1 fold enrichment (6-mer frequency, TF over GST control)",
TGTGGA,"1.08 fold enrichment (6-mer frequency, TF over GST control)","1.01 fold enrichment (6-mer frequency, TF over GST control)","1.06 fold enrichment (6-mer frequency, TF over GST control)","1.16 fold enrichment (6-mer frequency, TF over GST control)",,"1.09 fold enrichment (6-mer frequency, TF over GST control)","1.1 fold enrichment (6-mer frequency, TF over GST control)","1.04 fold enrichment (6-mer frequency, TF over GST control)","1.04 fold enrichment (6-mer frequency, TF over GST control)","1.13 fold enrichment (6-mer frequency, TF over GST control)","1.11 fold enrichment (6-mer frequency, TF over GST control)","1.06 fold enrichment (6-mer frequency, TF over GST control)","1.15 fold enrichment (6-mer frequency, TF over GST control)","1.13 fold enrichment (6-mer frequency, TF over GST control)","1 fold enrichment (6-mer frequency, TF over GST control)","1.06 fold enrichment (6-mer frequency, TF over GST control)","1.03 fold enrichment (6-mer frequency, TF over GST control)","1.11 fold enrichment (6-mer frequency, TF over GST control)"
